Data taken from PubChem BioAssay AID687016 (The Scripps Research Institute Molecular Screening Center, 2013).
About 2,800 (0.76%) of roughly 370,000 compounds were called active. The sample as a whole holds a higher share of actives than the screen did. A number with no mark means an inactive call. Cut-off read from the data, not from the text of the source: active = inhibition above about 21%; inactive = the rest.

Each compound was assayed against E3 ubiquitin-protein ligase UHRF1 (Homo sapiens) (UniProt Q96T88) (assay: blockers of UHRF1 binding to methyl-oligo – biochemical, TR-FRET, human UHRF1, single concentration, counter-screen for MBD2 inhibitor project, primary screen (AID 687016;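 note: UHRF1 SRA domain binding a hemimethylated CpG hairpin DNA probe; 0% = median of test compound wells and 100% = reference inhibitor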)). Details: UHRF1 binding to methylated oligo, at 4.4 µM, active compounds read high.
Chain of E3 ubiquitin-protein ligase UHRF1 (Homo sapiens) (Q96T88 whole entry, looked up, the tested form may be a part): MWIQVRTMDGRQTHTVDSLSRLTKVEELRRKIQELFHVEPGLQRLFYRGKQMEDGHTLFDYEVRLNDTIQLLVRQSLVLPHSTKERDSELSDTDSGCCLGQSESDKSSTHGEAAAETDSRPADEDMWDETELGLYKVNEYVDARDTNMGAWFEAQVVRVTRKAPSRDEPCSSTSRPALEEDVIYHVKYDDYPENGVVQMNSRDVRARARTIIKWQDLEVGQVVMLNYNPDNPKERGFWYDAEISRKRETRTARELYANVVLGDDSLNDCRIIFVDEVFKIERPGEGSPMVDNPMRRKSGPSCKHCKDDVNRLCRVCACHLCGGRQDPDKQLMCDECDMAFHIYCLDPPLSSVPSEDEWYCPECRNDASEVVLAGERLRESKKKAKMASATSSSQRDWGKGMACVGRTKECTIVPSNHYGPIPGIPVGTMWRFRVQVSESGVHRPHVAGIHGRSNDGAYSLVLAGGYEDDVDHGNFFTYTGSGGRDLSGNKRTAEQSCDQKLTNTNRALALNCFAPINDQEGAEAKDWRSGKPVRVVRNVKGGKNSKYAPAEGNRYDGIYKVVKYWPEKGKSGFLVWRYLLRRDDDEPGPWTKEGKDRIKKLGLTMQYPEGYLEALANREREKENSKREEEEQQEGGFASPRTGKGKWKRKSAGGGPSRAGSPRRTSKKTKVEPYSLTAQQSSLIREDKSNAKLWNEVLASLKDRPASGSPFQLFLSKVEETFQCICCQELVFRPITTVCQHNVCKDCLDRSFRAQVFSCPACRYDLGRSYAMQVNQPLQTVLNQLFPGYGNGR

| SMILES | inhibition |
| --- | --- |
| CCOc1ccc(C(C)=O)cc1COC(=O)CN1C(=O)NC2(CCCC2)C1=O | 2.29% |
| O=C(NCC(c1cccs1)N1CCOCC1)c1cc(Cl)ccc1[N+](=O)[O-] (stereo not given) | 29.1% (active) |
| Cc1cc(NC(=O)COC(=O)COc2ccc(Cl)cc2C)c([N+](=O)[O-])cc1C | 23% (active) |
| O=C(CCl)NC1CCCCN(Cc2cccc(C(F)(F)F)c2)C1=O (stereo not given) | 0.33% |
| CCCc1nc2c3ccccc3ccn2c1Cc1ccccc1C(F)(F)F | 22.9% (active) |
| CCOC(=O)C1(Cc2ccccc2)CCN(Cc2cn(C(C)=O)c3ccccc23)CC1 | -2.91% |
| O=C(NCc1ccc(Cl)cc1)NCc1ccc(Cl)cc1 | 24.9% (active) |
| C[C@@H]1COc2cccc(N3CCCC3)c2S(=O)(=O)N1C | 0.4% |
| CCC(C)C(=O)Nc1cc([N+](=O)[O-])ccc1Cl (stereo not given) | -0.24% |
| N#Cc1ccc(-c2ccc(Cl)cc2)nc1Oc1ccc(F)cc1 | -1.28% |
| C[C@H]1CN([C@@H](C)CO)S(=O)(=O)c2ccc(Br)cc2O[C@H]1CN(C)C(=O)c1cnccn1 | -0.94% |
| CC(C)N(C(=O)Cn1cc(S(=O)(=O)CC(=O)N2CCOCC2)c2ccccc21)C(C)C | 0.05% |
| CC(OC(=O)/C=C/c1ccccc1)C(=O)Nc1ccc(C(N)=O)cc1 (stereo not given) | -0.02% |
| CCCC[C@H]1C2CC(OC(=O)NCc3ccccc3)C(C2)[C@H]2CCCCN21 (stereo not given in full) | 2.4% |
| COCC(=O)N(C)C[C@H]1Oc2cc(Br)ccc2S(=O)(=O)N([C@H](C)CO)C[C@H]1C | 0.32% |
| COc1ccc(S(=O)(=O)n2cnc3ccccc32)c(C)c1 | 1.22% |
| O=S1(=O)c2c(cccc2N2CCSCC2)Oc2ccccc2CN1Cc1cn(Cc2ccc(F)cc2)nn1 | 2.59% |
| Cc1ccc(Cn2cc(CN3[C@@H](C)COc4cc(Br)ccc4S3(=O)=O)nn2)cc1 | -1.6% |
| COc1ccc(S(=O)(=O)N2CCc3ccccc32)cc1C(=O)Nc1cc(S(C)(=O)=O)ccc1Cl | 21.6% (active) |
| COc1ccc(-c2nn(-c3ccccc3)cc2CN2CCCO2)c(F)c1 | -0.87% |
| O=C(c1ccc(C(F)(F)F)cc1)C1CCCN(C(=O)c2csnn2)C1 (stereo not given) | 0.31% |
| C[C@@H]1Cn2cnc(C(=O)Nc3ccc(CNC(=O)OC(C)(C)C)cc3)c2C(=O)N1 | 2.17% |

| SMILES | inhibition |
| --- | --- |
| Cc1ccc(C(=O)Cn2cccn2)cc1 | 5.04% |
| COC(=O)c1ccc2nc(-c3cccc(Br)c3)c(Cc3ccc(OC)cc3C)n2c1 | 21.5% (active) |
| Cc1ccc(-c2nc3ccc(Br)cn3c2Cc2ccccc2C(F)(F)F)cc1 | 2.47% |
| COC(=O)C1CN(CC(C)C)CCS(=O)(=O)N1Cc1ccc(C)cc1 (stereo not given) | 1.11% |
| COC(=O)c1ccc2nc(-c3ccc(OC)c(OC)c3)c(Cc3ccccc3)n2c1 | 14.6% |
| CCN1CCN(C(=O)N[C@@H](C(=O)N[C@@H]2C(=O)N3C(C(=O)O)=C(CSc4nnnn4C)CS[C@H]23)c2ccc(O)cc2)C(=O)C1=O | -2.2% |
| CC(CCN1CCC(C(O)(c2ccccc2)c2ccccc2)CC1)Oc1ccc(C(F)(F)F)cc1 (stereo not given) | 1.26% |
| Cc1cccc(C(=O)Nc2c(-c3ccc(F)cc3)nc3ncccn23)c1 | -2.59% |
| COc1cccc2c1C(=O)c1c(O)c3c(c(O)c1C2=O)CC(O)(C(C)=NNC(=O)c1ccc(Cl)c(Cl)c1)CC3OC1CC(N)C(O)C(C)O1 (stereo not given) | 96% (active) |
| CCOC(=O)/C(=N\Nc1cc(Cl)ccc1Cl)N1CCN(C)CC1 | -0.04% |
| COCCOC(=O)C1=C(C)NC(=O)NC1c1cc2c(cc1Br)OCO2 (stereo not given) | 0.79% |
| CCOC(=O)CSc1nc(N2CCOCC2)c2c(c1C#N)CC(C(C)C)OC2 (stereo not given) | 1.09% |
| CC(c1ccc(N)cc1)c1cn(C)c2ccccc12 (stereo not given) | 2.19% |
| COc1ccc(N2C(=O)C(CC(=O)Nc3ccc(F)cc3)N(CCc3cccs3)C2=O)cc1 (stereo not given) | 1.34% |
| O=C(Nc1ccc(Br)cc1)OCCN1C(=O)CCC12CCC(c1ccccc1)CC2 (stereo not given) | -4.19% |
| O=C(CN1CCCCC1)Nc1ccccc1C(=O)NC1CC1 | 3.15% |
| O=C1C(=O)N(Cc2ccc(-c3ccsc3)cc2)c2ccc(OC(F)(F)F)cc21 | 1.64% |
| Clc1ccc(-n2c(SC/C=C/c3ccccc3)nnc2-c2ccco2)cc1 | 0.89% |
| Cc1cc(NS(=O)(=O)c2ccc(NC(=O)CSc3nnc(SCc4ccc(F)cc4)s3)cc2)nc(C)n1 | 3.58% |
| Cc1cc(=O)[nH]c(SCC(=O)Nc2ccc(F)cc2F)n1 | -1.2% |
| O=C(CCS(=O)(=O)c1ccc(Br)cc1)NCCc1ccc(Cl)cc1 | 0.15% |
| COc1cccc(CNC(=O)C2CCCN(c3nc4ccccc4o3)C2)c1OC (stereo not given) | 3.57% |

| SMILES | inhibition |
| --- | --- |
| CN(C(N)=NC(=O)/C=C/c1ccccc1)C(C#Cc1ccccc1)Cc1ccccc1 (stereo not given) | -1.59% |
| CC(C)(C)C1C/C(=C/c2ccco2)C(=O)/C(=C/c2ccco2)C1 (stereo not given) | 99.5% (active) |
| O=C(Nc1ccc(F)cc1)c1cccnc1N1CCOCC1 | -3.63% |
| COc1ccc2c(c1)c(=Cc1ccc(N(C)C)cc1)c1cc(-c3ccccc3)[n+](C)n12 | 57.8% (active) |
| O=C(Nc1ccccc1)N1CCN(Cc2nc3ccccc3c(=O)[nH]2)CC1 | 0.95% |
| Cc1cnc(C(=O)N2CCCC(C(=O)c3ccc(C(F)(F)F)cc3)C2)cn1 (stereo not given) | 22% (active) |
| COc1cc(/C=C/C(=O)n2cnc3ccccc32)cc(OC)c1OC | 1.6% |
| CCCN(CCC)C(=S)Nc1cc(C(=O)OC)ccc1C(=O)OC | 20.9% (active) |
| CCOC(=O)CSc1nc(C)cc2c1C(=O)OC2 | -0.04% |
| Cc1c(C=O)n(C)n(-c2ccccc2)c1=O | 25.1% (active) |
| COC(=O)CC1CCc2cc(C)cc(C(CC(C)C)NC(=O)[C@H](CC(C)C)NC(=O)OCc3ccccc3)c2O1 (stereo not given in full) | 4.14% |
| Oc1ccc(N2CCN(C(=S)NCc3ccccc3)CC2)cc1 | 40.4% (active) |
| C[C@H](C(=O)N(C)c1ccccc1)[C@@H](O)c1ccc(Cl)cc1 | -0.97% |
| CCOC(=O)[C@@]12CN(C(=O)OC(C)(C)C)CC=C1N(Cc1ccc(OC)cc1)C(=O)[C@H]2CC(=O)NCc1ccc(OC)c(OC)c1 | -2.61% |
| CCOC(=O)c1sc2nc(C)nc(SCC(N)=O)c2c1C | -1.2% |
| O=C(CN1CCCc2ccccc21)NCc1ccc(F)cc1 | -2.07% |
| COC(=O)c1cc(S(=O)(=O)N2CCN(c3ccccc3C)CC2)cn1C | -0.14% |
| Cc1ccc(CSc2nnc(SCC(=O)NN=Cc3cc(Br)ccc3F)s2)cc1 | -0.65% |
| COc1ccc(-n2cc(CNC3CCOCC3)c(-c3cccc(F)c3)n2)cc1 | 21.6% (active) |
| Cc1cc(/C=N/n2cnnc2)c(C)n1-c1cccc(C(=O)O)c1 | 60% (active) |
| Cc1c(CC(=O)N2CCN(C(=O)C3COc4ccccc4O3)CC2)c(=O)oc2c(O)c(O)ccc12 (stereo not given) | 28.8% (active) |
| O=C(c1ccncc1)N1CC[C@H]2[C@H](CCCN2Cc2ccc(F)cc2)C1 | -0.99% |

| SMILES | inhibition |
| --- | --- |
| Cc1c(NC(=O)c2c([N+](=O)[O-])cnn2C)c(=O)n(-c2ccccc2)n1C | -1.94% |
| O=C(NCCc1c[nH]c2ccccc12)OCc1cn(-c2c(F)cccc2F)nn1 | -1.24% |
| O=C(c1ccc(C(F)(F)F)cc1)N1CCC(=O)N([C@H](COCc2ccccc2)Cc2ccccc2)CC1 | -0.62% |
| CC(=O)N1CCc2cc(S(=O)(=O)NCCC(=O)N3CCCC3)ccc21 | 2.88% |
| CCOC(=O)c1csc(NC(=O)C2CCCN(S(=O)(=O)c3ccc(Cl)s3)C2)n1 (stereo not given) | 0.11% |
| Fc1cccc(Cc2c(-c3ccc(Cl)cc3)nc3ccc(Cl)cn23)c1 | 26.5% (active) |
| Cc1nc(CNc2ncnc3ccc(-c4ccc5c(c4)OCO5)cc23)cs1 | -2.89% |
| CCOC(=O)[C@@]12CCC3=C1N(CCC3)C(=O)[C@H](CC(=O)N1CCN(C(=O)c3ccco3)CC1)C2 | -1.01% |
| CCOC(=O)C(=O)N(Cc1ccccc1)c1ccccc1C(=O)Nc1cc(OC)ccc1OC | 1.4% |
| Cc1cc(=O)[nH]c(SCC(=O)Nc2ccc(Cl)cc2C)n1 | -2.56% |
| CC(=O)c1ccc(OCC(=O)N(C)C2CCS(=O)(=O)C2)cc1 (stereo not given) | 1.81% |
| COC(=O)[C@H](C(C)C)N1CCc2nnn(Cc3ccc(C)cc3)c2-c2ccccc2S1(=O)=O | -0.67% |
| CC(C)CNc1cccc2c1S(=O)(=O)N(Cc1cn(Cc3ccc(Cl)cc3)nn1)Cc1ccccc1O2 | 2.31% |
| CCCNC(=O)Nc1ccc2c(c1)C(=O)N(C)[C@H]1CC[C@H](CC(=O)NCC3CCCCC3)O[C@@H]1CO2 | 10.6% |
| CC(=O)N1CCCN(C2=Nc3ccccc3Sc3ccccc32)CC1 | 11.8% |
| O=C(CSc1nnc(COc2ccccc2)n1Cc1ccco1)c1ccc2ccccc2c1 | -1.9% |
| CC(CCN1CCC(C(O)(c2ccccc2)c2ccccc2)CC1)Oc1ccc([N+](=O)[O-])cc1Cl (stereo not given) | -2.34% |
| Cc1ccccc1NC(=O)COC(=O)c1ccc(Sc2ncn[nH]2)c([N+](=O)[O-])c1 | -0.88% |
| CC(C)CC1C(=O)N(Cc2cn(CC3CCCCC3)nn2)CCS(=O)(=O)N1Cc1ccc(-c2ccc(Cl)cc2)cc1 (stereo not given) | -1.68% |
